Measurements from PubChem BioAssay AID1159580 (chemical genetic matrix, 2015).
Values joined by “and” are separate entries in the source; they are usually repeats but may differ in a detail not shown here. Identical values can stand only once. The campaign covered roughly 5,500 compounds. About 2,000 (36%) were called active. Another 18% or so got no clear call; they are omitted. Rule as the data show it: active = normalized growth mostly below about 0.91 (no sharp cut-off); inconclusive = no clear call, values can overlap the other calls; inactive = mostly above about 0.92. The list shows a part of the results.

Assay: chemical genetic growth profiling, strain panel (AID 1159580);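 also: tested at 20 µM; growth read once vehicle control cultures reached saturation at 30 °C; 1 = growth at the plate median or of vehicle wells; lower values mean less growth of the strain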
Settings: S. cerevisiae deletion strains, growth OD

Measured: normalized growth

O=C(O)c1ccc(S(=O)(=O)N(Cl)Cl)cc1
inactive: locus YAL013W, strain DEP1, active compounds read low 1 | locus YAL021C, strain ccr4, active compounds read low 1 | locus YAL026C, strain drs2, active compounds read low 0.962 | locus YAL030W, strain snc1, active compounds read low 0.994 | locus YBL061C, strain skt5, active compounds read low 0.975 | locus YBR009C, strain hhf1, active compounds read low 0.925 | locus YBR021W, strain FUR4, active compounds read low 0.987 | locus YBR023C, strain chs3, active compounds read low 1 | locus YBR171W, strain sec66, active compounds read low 0.969 | locus YBR229C, strain ROT2, active compounds read low 1 | locus YBR231C, strain swc5, active compounds read low 0.995 | locus YBR279W, strain paf1, active compounds read low 0.992 | locus YCL011C, strain gbp2, active compounds read low 0.977 | locus YCL016C, strain dcc1, active compounds read low 1 | locus YCL029C, strain bik1, active compounds read low 1.01 | locus YCL061C, strain MRC1, active compounds read low 0.933 | locus YCL069W, strain vba3, active compounds read low 0.988 | locus YCR088W, strain abp1, active compounds read low 0.998 | locus YDL005C, strain med2, active compounds read low 0.996 | locus YDL035C, strain GPR1, active compounds read low 0.989 | locus YDL040C, strain nat1, active compounds read low 0.992 | locus YDL074C, strain BRE1, active compounds read low 0.98 | locus YDL101C, strain DUN1, active compounds read low 1 | locus YDL185W, strain tfp1, active compounds read low 1.01 | locus YDL192W, strain arf1, active compounds read low 1.03 | locus YDR001C, strain nth1, active compounds read low 0.978 | locus YDR069C, strain doa4, active compounds read low 1.02 | locus YDR101C, strain arx1, active compounds read low 1.02 | locus YDR137W, strain rgp1, active compounds read low 1.01 | locus YDR150W, strain NUM1, active compounds read low 1 | locus YDR159W, strain sac3, active compounds read low 0.98 | locus YDR162C, strain NBP2, active compounds read low 1 | locus YDR195W, strain ref2 0.996 | locus YDR297W, strain sur2, active compounds read low 0.988 | locus YDR318W, strain mcm21, active compounds read low 1.01 | locus YDR334W, strain swr1, active compounds read low 0.97 | locus YDR335W, strain msn5, active compounds read low 0.987 | locus YDR388W, active compounds read low 1.02 | locus YDR392W, strain spt3, active compounds read low 0.939 | locus YDR502C, strain sam2, active compounds read low 1.04 | locus YEL003W, strain gim4, active compounds read low 0.964 | locus YEL037C, strain rad23, active compounds read low 0.962 | locus YEL061C, strain CIN8 (second series), active compounds read low 0.975 | locus YEL061C, strain CIN8, active compounds read low 1 | locus YER015W, strain faa2, active compounds read low 1 | locus YER016W, strain bim1, active compounds read low 0.997 | locus YER110C, active compounds read low 1.03 | locus YER111C, strain swi4, active compounds read low 0.982 | locus YER155C, strain BEM2 (second series), active compounds read low 0.979 | locus YER155C, strain BEM2, active compounds read low 0.992 | locus YER167W, strain BCK2, active compounds read low 1 | locus YFR010W, strain ubp6, active compounds read low 0.959 | locus YGL078C, strain dbp3, active compounds read low 1.03 | locus YGL086W, strain mad1, active compounds read low 0.991 | locus YGL167C, strain pmr1, active compounds read low 0.973 | locus YGL173C, strain kem1, active compounds read low 0.982 | locus YGL227W, strain vid30, active compounds read low 0.996 | locus YGL240W, strain doc1, active compounds read low 1.02 | locus YGL248W, strain PDE1, active compounds read low 1 | locus YGL253W, strain hxk2, active compounds read low 0.999 | locus YGR078C, strain PAC10, active compounds read low 0.998 | locus YGR135W, strain pre9, active compounds read low 1.01 | locus YGR252W, strain gcn5, active compounds read low 0.971 | locus YHR013C, strain ard1, active compounds read low 1.01 | locus YHR027C, strain rpn1, active compounds read low 0.993 | locus YHR030C, strain SLT2, active compounds read low 0.999 and 0.973 | locus YHR079C, strain IRE1 (second series), active compounds read low 1.02 | locus YHR079C, strain IRE1, active compounds read low 0.973 | locus YHR094C, strain hxt1, active compounds read low 1.03 | locus YHR129C, strain ARP1, active compounds read low 0.996 | locus YHR142W, strain chs7, active compounds read low 0.971 | locus YHR200W, strain rpn10, active compounds read low 1.03 | locus YIL066C, strain RNR3, active compounds read low 1 | locus YIL073C, strain SPO22, active compounds read low 1.03 | locus YIL125W, strain kgd1, active compounds read low 1.01 | locus YIR030C, strain dcg1, active compounds read low 1.03 | locus YJL092W, strain hpr5, active compounds read low 0.987 | locus YJL095W, strain BCK1 (second series), active compounds read low 0.991 | locus YJL095W, strain BCK1, active compounds read low 1 and 0.969 | locus YJL115W, strain asf1, active compounds read low 0.969 | locus YJL129C, strain trk1, active compounds read low 0.996 | locus YJL134W, strain LCB3, active compounds read low 1 | locus YJL154C, strain vps35, active compounds read low 0.985 | locus YJL164C, strain tpk1, active compounds read low 0.954 | locus YJL166W, strain qcr8, active compounds read low 1.01 | locus YJL168C, strain set2, active compounds read low 1.02 | locus YJL187C, strain SWE1 (second series), active compounds read low 0.998 | locus YJL187C, strain SWE1, active compounds read low 0.994 | locus YJR043C, strain POL32, active compounds read low 0.982
